ChEMBL document CHEMBL1201862, “PubChem BioAssay data set” (2004)
Several values for one entry are separate records, joined by “and”; a condition that tells them apart may be missing. Equal values may be shown once. Among all 400,000 compounds or so, about 2,100 (0.53%) were called active. Roughly 14% stayed inconclusive and do not appear here. No rule for the calls is given here. The sample as a whole holds a higher share of actives than the screen did.

Target: Ataxin-2 (Homo sapiens) (UniProt Q99700)
Sequence (Q99700 whole entry): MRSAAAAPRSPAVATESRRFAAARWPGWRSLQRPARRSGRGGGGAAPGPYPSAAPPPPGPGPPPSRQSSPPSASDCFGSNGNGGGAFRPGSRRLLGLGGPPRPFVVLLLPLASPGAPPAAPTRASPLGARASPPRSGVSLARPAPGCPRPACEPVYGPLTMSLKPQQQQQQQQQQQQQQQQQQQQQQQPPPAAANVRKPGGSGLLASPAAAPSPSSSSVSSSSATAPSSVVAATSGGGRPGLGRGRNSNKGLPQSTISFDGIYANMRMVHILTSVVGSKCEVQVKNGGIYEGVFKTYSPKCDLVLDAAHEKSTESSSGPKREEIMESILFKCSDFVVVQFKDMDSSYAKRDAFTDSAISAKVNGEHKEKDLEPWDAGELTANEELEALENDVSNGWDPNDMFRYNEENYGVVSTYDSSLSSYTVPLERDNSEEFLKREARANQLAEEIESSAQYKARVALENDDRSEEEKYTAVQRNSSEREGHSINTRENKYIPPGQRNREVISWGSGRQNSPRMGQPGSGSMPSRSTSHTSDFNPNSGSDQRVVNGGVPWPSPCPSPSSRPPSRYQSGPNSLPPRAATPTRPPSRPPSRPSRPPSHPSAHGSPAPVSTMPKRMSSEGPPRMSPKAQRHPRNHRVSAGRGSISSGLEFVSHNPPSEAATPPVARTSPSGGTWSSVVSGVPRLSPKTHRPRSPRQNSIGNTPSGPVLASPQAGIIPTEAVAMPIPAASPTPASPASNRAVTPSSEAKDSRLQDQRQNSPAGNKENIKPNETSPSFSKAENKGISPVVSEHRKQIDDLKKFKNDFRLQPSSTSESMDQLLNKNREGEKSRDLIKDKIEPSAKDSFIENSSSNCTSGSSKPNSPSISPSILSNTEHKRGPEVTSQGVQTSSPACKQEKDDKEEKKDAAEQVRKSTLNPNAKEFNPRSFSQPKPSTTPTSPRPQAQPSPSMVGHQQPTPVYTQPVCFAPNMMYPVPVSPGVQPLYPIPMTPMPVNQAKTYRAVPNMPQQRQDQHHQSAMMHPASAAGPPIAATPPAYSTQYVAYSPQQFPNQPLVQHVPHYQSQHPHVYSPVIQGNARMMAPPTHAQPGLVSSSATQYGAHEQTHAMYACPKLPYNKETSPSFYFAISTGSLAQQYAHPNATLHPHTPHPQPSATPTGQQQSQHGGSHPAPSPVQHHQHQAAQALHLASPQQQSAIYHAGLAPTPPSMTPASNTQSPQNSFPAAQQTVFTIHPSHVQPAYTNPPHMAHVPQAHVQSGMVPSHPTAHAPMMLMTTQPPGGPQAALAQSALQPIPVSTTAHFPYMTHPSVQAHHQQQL
Test: qHTS for Inhibitors of ATXN expression.
Assay type: functional

| Compound | Potency |
| --- | --- |
| Cc1cc(C(=O)N2CCN(C(=O)c3ccco3)CC2)ccc1[N+](=O)[O-] | inactive |
| C/C(=N\NC(=O)c1ccc(C(=O)N/N=C(\C)c2ccco2)o1)c1ccco1 | inactive |
| CCN(CC)CCCNC(=O)CSc1c2c(nc3cc(Cl)ccc13)CCCC2 | 28.2 µM (active) |
| N#Cc1c(-c2ccncc2)cc(-c2ccc(F)cc2)nc1N | inactive |
| O=C1NC2c3c(I)sc(I)c3C(=O)C2O1 (configuration not stated) | 39.8 µM (active) |
| CCOC(=O)c1c(NC(C)=O)sc2c1CCC(C=O)=C2Sc1ccccc1 | 39.8 µM (active) |
| Cc1ccc(S(=O)(=O)N2CCN(CC(=O)N3CCCC3)CC2)c(C)c1 | inactive |
| COc1cc2c(cc1OC)C(C)N(S(=O)(=O)c1cnc(Cl)c(Cl)c1)CC2 (configuration not stated) | 12.6 µM (active) |
| CCOc1ccc2c(c1)/C(=C(\C(Cl)=C(Cl)Cl)[N+](=O)[O-])N2 | inactive |
| O=C(CSc1nnnn1C1CCCCC1)N1CCN(C(=O)c2ccco2)CC1 | inactive |
| O=C(CSc1cccc2cccnc12)N/N=C/c1cccnc1 | 39.8 µM (active) |
| COc1ccc(C2C=C(c3ccccc3)Nc3nc(NS(=O)(=O)c4ccc(C)cc4)nn32)cc1 (configuration not stated) | inactive |
| Cc1cc(CNC(=O)c2cccc([N+](=O)[O-])c2C)c2ccccc2n1 | inactive |
| COc1ccc(CNC(=O)CCC(=O)c2ccccc2)cc1 | inactive |
| CC(C)(C)c1ccc(SCCc2cccnc2)cc1 | inactive |
| CCN(CC(=O)NCc1cccs1)C(=O)c1ccccc1F | inactive |
| Cc1ccccc1C(=O)NCCCNC(=O)c1ccco1 | inactive |
| CCc1nc2ccc(C(=O)Nc3cc(-c4ccccc4)ccc3OC)cn2c1N(CC)CCN(C)C | 39.8 µM (active) |
| COC(=O)/C=C1/SC(NNC(=O)c2ccc(Cl)cc2Cl)=NC1=O | inactive |
| O=C(Nc1ccc(F)cc1)c1cccnc1NCCc1ccccc1 | inactive |
| Cc1ccc2cc(C#N)c(NCc3ccccc3)nc2c1 | inactive |
| COCCCn1c(=N)c(C(=O)NCC2CCCO2)cc2c(=O)n3cc(C)ccc3nc21 (configuration not stated) | inactive |
| CCc1cc(=O)oc2c(CNCc3ccc(OC)cc3OC)c(O)c(Cl)cc12 | inactive |
| COc1ccc(/C=N/Nc2cc(C)nc3ccc(OC)cc23)c(OC)c1 | inactive |
| COc1ccc(-c2cc(=O)oc3cc(OC(=O)C4CCCCC4)ccc23)cc1 | inactive |
| CCN1CCc2c(sc(NC(=O)Nc3ccc(Cl)c(Cl)c3)c2C(N)=O)C1 | inactive |

| Compound | Potency |
| --- | --- |
| CCOC(=O)C1CCCN(C(=O)c2sc3nc4n(c(=O)c3c2C)CCC4)C1 (configuration not stated) | inactive |
| CCCCCCSc1cc(-c2nc3cnccn3c2NCCCC)ccc1OC | inactive |
| Cc1cc(OCC(=O)OCC(=O)NCC2CCCO2)ccc1Cl (configuration not stated) | inactive |
| Cc1ccc(-n2ncc3c(NCCCN(C)C)ncnc32)cc1Cl | 39.8 µM (active) |
| COc1ccc(-c2onc3ccc(C(C)=O)cc23)cc1 | inactive |
| S=C1SCN(Cc2cccnc2)CN1Cc1cccnc1 | 13.4 µM (active) |
| Cc1ccc(SCc2nn(C)c(Cl)c2C=O)cc1 | inactive |
| O=C1/C(=C\c2cc([N+](=O)[O-])ccc2O)SC(=S)N1Cc1ccc(Cl)cc1 | 35.5 µM (active) |
| CCOC(=O)c1c(CC(C)C)csc1/N=C/C1C(=O)CCCC1=O | inactive |
| CC[C@@H]1Cc2cc(O)ccc2C2=C1c1ccc(O)cc1C[C@H]2CC | 39.8 µM (active) and 22.4 µM (active) |
| COc1ccccc1C1CCCN1Cc1nc(-c2ccc(C)s2)oc1C (configuration not stated) | inactive |
| O=C(NCCC1=CCCCC1)c1coc(=O)c(Br)c1 | 31.6 µM (active) |
| Cn1c(-c2c(N)n(C3CCCC3)c3nc4ccccc4nc23)nc2ccccc21 | inactive |
| CC(C)C[C@@H](CN1CCC[C@H]1CN1C(=O)C(=O)NC[C@@H]1Cc1ccccc1)N1C[C@H](Cc2ccccc2)N(CC2CCCCC2)C(=O)C1=O | 35.5 µM (active) |
| CCCn1c(=N)c(C(=O)NCC2CCCO2)cc2c(=O)n3cccc(C)c3nc21 (configuration not stated) | inactive |
| CCN(CC)c1ccc(N=Nc2nc[nH]n2)cc1 | 10 µM (active) |
| COc1ccc(-c2c(C)c3ccc(O)c(CN4CCCC(C)C4)c3oc2=O)cc1OC (configuration not stated) | inactive |
| CCCCN1C(C(=O)Nc2cc(C)on2)=C(O)c2ccccc2S1(=O)=O | inactive |
| CCc1cc2c(-c3ccccc3)cc(=O)oc2c2c1OCN(Cc1ccc(C)cc1)C2 | inactive |
| COc1ccc(Cn2c(C(=O)O)c(CNCCc3ccco3)c3ccc(C)cc32)cc1 | 31.6 µM (active) |
| COc1ccc([C@H]2C[C@H](O)[C@@H](n3cc(COC(=O)c4ccccc4)nn3)CN2CC2CCCCC2)cc1 | 35.5 µM (active) |
| COc1cccc2sc(N(CCCN(C)C)C(=O)CCS(=O)(=O)c3ccccc3)nc12 | 20 µM (active) |
| CCOc1ccccc1NC(=O)C1CCC(CNc2c(N3CCCCC3)c(=O)c2=O)CC1 (configuration not stated) | inactive |
| COc1ccc(NC(=O)c2cc(S(=O)(=O)N3CCCC3)ccc2C)cn1 | inactive |
| COc1ccc(C(=O)NCCNc2nc3c(C)cccc3cc2C#N)cc1OC | inactive |
| O=C(COC(=O)CCSc1ccc(Cl)cc1)NCc1ccccc1 | inactive |
